# Measurements published in the supplement of paper PMC12632987.
# Whole data set: some 1,800 sequences, median “median log2 fold change of GCK-ALFA target abundance (FLAG IP / Myc IP barcode read proportion)” near 0.14, cut for the lowest 2% near -0.84. Only a selection was taken, and the lowest values are over-represented in it overall.
# T1: TRAF2, Q12933
# T1 chain: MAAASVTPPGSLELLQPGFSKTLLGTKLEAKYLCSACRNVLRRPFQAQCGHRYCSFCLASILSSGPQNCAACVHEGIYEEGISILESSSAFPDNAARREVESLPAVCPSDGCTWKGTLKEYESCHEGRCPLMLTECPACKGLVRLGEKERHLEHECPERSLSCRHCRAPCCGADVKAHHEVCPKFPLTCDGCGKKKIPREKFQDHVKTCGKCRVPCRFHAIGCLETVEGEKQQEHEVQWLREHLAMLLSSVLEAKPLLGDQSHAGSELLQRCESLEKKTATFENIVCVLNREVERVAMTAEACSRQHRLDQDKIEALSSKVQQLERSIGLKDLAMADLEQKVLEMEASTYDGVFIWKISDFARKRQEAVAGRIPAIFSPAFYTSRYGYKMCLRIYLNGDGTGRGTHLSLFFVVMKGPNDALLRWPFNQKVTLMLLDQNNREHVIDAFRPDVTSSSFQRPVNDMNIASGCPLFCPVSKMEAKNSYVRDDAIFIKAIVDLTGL
# B1: traf2_out_17_162_1579 (protein)
# chain: SELEEKLKELEEKLKELEKELKRFKEELKNLENKSKEELTDLLVEVSEARREALQLAEELKKLEKEIGEEKAKELIEKAEEIAEEFQRIANEIYKELLKK
# B2: traf2_out_6_156_2416 (protein)
# chain: MVEEILKEALEKVKELIKELAKAPESKKIQYISKIAGTAYRALQKLREAGASLEEIEEFAKRFLEETKKLAKEAGLPEDTINLLLSALQAVFDVAIAEAK
# B3: traf2_out_6_3_2523 (protein)
# chain: SEESLREDARRVLEGMGITTAEQLRRLVRAEVNAVRRLVSRPDTDEADLAGAESVLALAEAVVDVAAEELPDLTEEQVAELRALIEEARKLVEEKRAELA
# B4: traf2_out_17_178_1720 (protein)
# chain: SKEEYRKKISELTDKLIDLAEAAAARLLALARAEGTLSPEELAALEAARRRGSPNDTLALMRRVAPRLRSAAEAEALLADFEAQSKALAKEIAELYEKYE
# B5: traf2_out_13_95_1096 (protein)
# chain: SKELAEKIMEIADKMLDEVEKLLEELLKEAKKAGKLEEEVTEALNLARYRSINEAIHLLEELAKKHPEFKELYEKTIKEIKEIIKEAGKEVAKLIKEEKE
# B6: traf2_out_13_95_1103 (protein)
# chain: SEETAKKIMEVADKMLDKVEELLEKLLEKAKKAGKLEEEIEKALHLARYQSINEAIHLLKELAKKYPEFKEELEETIKEIEALRKQAGKEVAKIIKEEKE
# B7: traf2_out_6_3_2524 (protein)
# chain: SEESLRADARKILEGMGITTAEQLRTLVTAEVNAVRQLVSRPDTDRADLAGARSVLALSRAIVDVAAETLPDLTPEQVAALRALIAAAEELIAAREAELA
# B8: traf2_out_16_104_1376 (protein)
# chain: SAATDAAFQAIIARLEAIAERAQRLANELMKLYEKASPEEKEKISDALVEVSELRRRALAAAEAVRQAQAAGGDLAEAQATLAELEARLAEAEARVEELK
# B9: traf2_out_11_169_872 (protein)
# chain: KEAEKNRKLNDFALELNDEAKEKLKEFALKLAKELGLDVEEVKKIFEENKNKSLSAVAAALIKYFKEKGKEDAAAKIEKKYEELKEEINKKTSEKIKELE
# B10: traf2_out_3_89_2287 (protein)
# chain: SEEREKKIEELRRIIDRYLKGFEKSARRVAKEMLEEGYSLDTLEGVLNASKTALVEEIRRLAKERGLSEEDIKELVEEATKRLDEIVDKILEEAKKARAE
# B11: traf2_out_19_16_1983 (protein)
# chain: AEEEAERLLAEMRRHLDEALRLAEETVANLDKLSRDELMDRLVEISELVRRAQEALQRALELLADDPERRAAIRAEYDERLDRINRLMTKIVDRLLELLK
# B12: traf2_out_11_79_931 (protein)
# chain: SEKRKELEELIKKALKLVEELIKKLKEGNISEEEFAKTIEEILELLQRAMQLALELGLSDVLVLLSEARRHVLLSRTRNLEELEKAAKYLKEALKELEKE
# B13: traf2_out_18_167_1826 (protein)
# chain: SEEAEKKINELRDKLIEYSEIRRLALAAIEALRTDPAAAEAALAAVIAALEKVPEFRPDAERLKALPREELPAALEEIAERAQRKMNEIYKEIEEIKKKA
# B14: traf2_out_6_3_2531 (protein)
# chain: DRESLLADARKVLENMGITTAAELQRLVEAEVRAIRQLISRPDVDRADLAGARSVIALARAMVEVAAETLPDFTPEQQARLQALLAEAEELVRRREEELA
# B15: traf2_out_20_3_2095 (protein)
# chain: EELEKELEKALKEAAKLIKKAIALADPETAARLEALLKRLKAAEKLPLEDRLVALSAVRRELLALAEEARAAGREELAKLLEEAAEEVNRAMNLAYKIIE
# B16: traf2_out_9_17_2611 (protein)
# chain: SAEEEELKERLLEAIEEVLKELVEKGYITEEEAEEILKKVKELIEKGASPDEIIAEFLGMIASILLTKSNLSLPEANKIVGEAYRRLQERLEKIEKELAE
# B17: traf2_out_16_104_1406 (protein)
# chain: AAATQAAFDAIIAELNKIAEELGKIANKIYKKMETASPELKEKLTDALVDASELRRQALEAAVAAAQARATGGDLAAAQATLAELKKKAEEVKKKAEELF
# B18: traf2_out_14_149_1255 (protein)
# chain: SETEKKRKALEEARALMEEIAAILEAALAAGSTEVDRERLRALVEEARAILREQGFVLGHLLAIEEMLATTEEFTLADIEALLAEVRRAAESLAVLAEML
# B19: traf2_out_6_3_2517 (protein)
# chain: MEESIRKDARTVLENMGITTVEQLKKLVEANVNAVKKLVSRKDVDRADLAAANSVLNLTRAMVEVAAETLPDLTEEDVKEMNALIDEARELIEKKKKELE
# Biological target: T1, TRAF2, Q12933
# Assay: median log2 fold change of GCK-ALFA target abundance (FLAG IP / Myc IP barcode read proportion) (log2 ratio); each designed protein is fused to an ALFA-tag nanobody in HEK293 cells to bring the named protein to FLAG-tagged glucokinase (GCK); Myc marks an untargeted standard; higher = target protein stabilised (more abundant)
# Conditions: target protein: 3xFLAG-MCP-GCK-ALFA reporter; HEK293 landing pad (RPLP)
# Outline: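 HEK293 landing-pad cells received a recombined binder library fused to the ALFA nanobody and were induced with 2 μg mL^−1 doxycycline, then transfected with a plasmid encoding a FLAG-tagged target and a Myc-tagged standard. Lysates were collected after 48 h for anti-FLAG and anti-Myc immunoprecipitation, and the circular RNA barcodes were reverse transcribed, amplified and sequenced. Target abundance for each binder is the median log2 ratio of FLAG to Myc barcode read proportions. Barcodes had to reach a proportion of at least 10^−7 in both replicates, each binder needed at least 3 barcodes per replicate, a pseudocount of 10^−6 was applied, and the two replicates were pooled.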
row,Binder,median log2 fold change
1,B1,0.462
2,B2,-0.0768
3,B3,-0.222
4,B4,0.2
5,B5,-0.702
6,B6,-1.3
7,B7,-0.125
8,B8,0.417
9,B9,0.289
10,B10,-0.239
11,B11,-0.215
12,B12,0.265
13,B13,0.154
14,B14,-0.925
15,B15,-0.0878
16,B16,0.0354
17,B17,0.196
18,B18,-0.105
19,B19,-1.1
